Laboratory results as given in PubChem BioAssay.
Unmarked numbers belong to inactive results. The source made the active and inactive calls.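 The calls were made as follows, unless noted: active = viability loss from added drug above about 55%, and viability with drug at most 40%, in both replicates (limit read from the data, passing the limit was not always enough); inconclusive = both conditions met in only one replicate; inactive = neither replicate meets both conditions.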

Assay: growth inhibitors of H69AR lung tumor, primary screen, human, duplicate replicates (AID 580;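 active = viability at or under a set limit in both replicates, limit being median viability minus 3 SD, cut at about 48% in these data, passing the limit was not always enough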;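 also: 100% = mean luminescence of untreated wells and 0% = no signal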)
Details: H69AR lung tumor cells viability, ATP luminescence, 72 h; at 10 µM; hits give low values
For `Cc1noc(C)c1COc1cccc(C(=O)Nc2ccc(C#N)cc2)c1`, the viability was 68.9%. Work on `Cc1ccc(NCc2nnc(SCC(=O)N3CCCCC3)n2CC2CCCO2)c(C)c1` (stereo not given) yielded a viability of 88.7%. In the case of `COc1ccc(S(=O)(=O)N2CCOCC2)cc1C(=O)Nc1cc(C)on1`, the viability is reported as 93.9%. In the case of `CC(NC(=O)c1ccco1)C(c1cccs1)N1CCN(c2ccc(F)cc2)CC1` (stereo not given), the viability is reported as 86.2%. Work on `CCN1C(=O)NC(c2cc(Br)ccc2OC)C(C(=O)OC)=C1C` (stereo not given) yielded a viability of 95.3%. `COc1ccc(N2CCN(C(c3cccs3)c3nnnn3C3CCCC3)CC2)cc1` (stereo not given) showed a viability of 70%. With `c1ccc(-n2c(Sc3cnccn3)nnc2-c2cccs2)cc1` the viability was 95.8%. `Nn1c(SCC(=O)Nc2ccc3c(c2)OCCO3)nnc1C(F)(F)F` showed a viability of 80.9%. Work on `O=C(NC1=NCCS1)NC12CC3CC(CC(C3)C1)C2` yielded a viability of 93%. For `CC1CCCCC1NC(=O)Cn1nnc(-c2ccc(Cl)cc2)n1` (stereo not given), the viability was 91.9%. `CCOC(=O)C(NC(=O)c1ccc(OC)cc1)(N1CCOCC1)C(F)(F)F` (stereo not given) showed a viability of 100%. With `CC(C)Cc1cc(C(=O)Nc2c(F)cc(F)cc2Br)no1` the viability was 113%. `CCC(C)(C(=O)NC1CCCCC1)N(CC1CCCO1)C(=O)c1ccccn1` (stereo not given) gave a viability of 89%. In the case of `COCCNC(=O)C(c1ccc(C)o1)N(Cc1ccc(OC)cc1)C(=O)Cn1nnc2ccccc21` (stereo not given), the viability is reported as 97.8%. Work on `CC(=O)c1c(C)[nH]c(C(=O)N2CCN(C(=O)c3ccco3)CC2)c1C` yielded a viability of 99.1%. Work on `O=C(NC12CC3CC(CC(C3)C1)C2)c1cncc(O)c1` yielded a viability of 85.6%. `CCOC(=O)C1CCN(c2nc3ccccc3nc2C(C#N)C(=O)OCCOC)CC1` (stereo not given) gave a viability of 79.4%. With `Cc1ccccc1-c1nc(CN2CCC(C(=O)NCCCN3CCOCC3)CC2)c(C)o1` the viability was 97.2%. `COc1ccccc1NC(=O)C1=C(C)Nc2nnnn2C1c1ccccc1OC` (stereo not given) showed a viability of 98.9%. Work on `O=C(C1CCCN(S(=O)(=O)c2cnc[nH]2)C1)N1CC(=O)N(CCc2ccccc2)C(=O)C1` (stereo not given) yielded a viability of 95%. Work on `Cc1c(Cl)cccc1N1C(=O)c2ccccc2C1=O` yielded a viability of 111%. For `CCN(CC)CCCN(Cc1cc2cc(OC)ccc2[nH]c1=O)C(=O)Nc1ccccc1`, the viability was 77.7%. In the case of `O=C1CCCC2=C1C(c1ccsc1)CC(=O)N2c1ccccc1` (stereo not given), the viability is reported as 92.4%. With `Cc1ccc(NC(=O)CSc2nnc(NC(=O)CN3CCOCC3)s2)cc1` the viability was 94.1%. With `COC(=O)c1ccccc1NS(=O)(=O)c1ccc(F)cc1` the viability was 102%. Work on `COc1cccc(NC(=O)N2CCN(c3cccc(C)c3C)CC2)c1` yielded a viability of 82.8%. `CC(C)CN(C(=O)COC(=O)Cc1n[nH]c(=O)c2ccccc12)C1CCS(=O)(=O)C1` (stereo not given) showed a viability of 90.1%. Work on `CC1CCCC(C(=O)OCc2ccccc2)N1` (stereo not given) yielded a viability of 97.2%. In the case of `COc1cccc(NC(=O)NC2(C(F)(F)F)Oc3ccccc3O2)c1`, the viability is reported as 30.7% (active). Work on `CCC(=O)N1CCc2cc(OC)c(OC)cc2C1COc1ccc(C(=O)OC)cc1` (stereo not given) yielded a viability of 91.5%. Work on `Cc1ccc(-c2cc(C(=O)N3CCCC3)no2)cc1` yielded a viability of 95.1%. In the case of `CCn1nc(C)c(NC(=O)c2cc(Br)ccc2Cl)c1C`, the viability is reported as 94%. For `Cc1cc2nc3c(nc2cc1C)C1(C(=O)O)CCC3(C)C1(C)C` (stereo not given), the viability was 95.3%. `COc1ccccc1CN1CC(C(=O)N2CCN(c3ccc(F)cc3)CC2)CC1=O` (stereo not given) showed a viability of 88.8%. Compound `CC(=O)N1CCC2(CC1)CC(=O)c1cc(OCC(=O)NCc3ccco3)ccc1O2` has a viability of 83.5%. In the case of `Cc1ccc(C(=O)CCC2CCCC2=O)cc1` (stereo not given), the viability is reported as 89%. Compound `Cc1nc(CNS(=O)(=O)c2ccc3c(c2)OCCO3)cs1` has a viability of 96.6%. In the case of `CCOCCCNC(=O)C1CCN(C(=O)Nc2ccc(Cl)cc2)CC1`, the viability is reported as 102%. In the case of `CCc1nc2c(cnn2-c2ccc(Cl)cc2)c(=O)n1-c1ccc2c(c1)OCCO2`, the viability is reported as 83.6%. Work on `CCOc1ccc(C2CC(=O)NC3=C2C(=O)CCC3)cc1Cl` (stereo not given) yielded a viability of 99.4%.

Assay: reversal of MRP1-mediated doxorubicin resistance, pilot screen, H69AR cells, doxorubicin co-treatment (AID 601)
Details: H69AR cells + 2 uM doxorubicin, CellTiter-Glo, 72 h; at 10 µM; hits give high values
Compound `Cc1noc(C)c1COc1cccc(C(=O)Nc2ccc(C#N)cc2)c1` has a differential viability (reversal) of -10.6%. For `Cc1ccc(NCc2nnc(SCC(=O)N3CCCCC3)n2CC2CCCO2)c(C)c1` (stereo not given), the differential viability (reversal) was 1.68%. Work on `COc1ccc(S(=O)(=O)N2CCOCC2)cc1C(=O)Nc1cc(C)on1` yielded a differential viability (reversal) of 8.07%. For `CC(NC(=O)c1ccco1)C(c1cccs1)N1CCN(c2ccc(F)cc2)CC1` (stereo not given), the differential viability (reversal) was -15.7%. Work on `CCN1C(=O)NC(c2cc(Br)ccc2OC)C(C(=O)OC)=C1C` (stereo not given) yielded a differential viability (reversal) of -2.65%. For `COc1ccc(N2CCN(C(c3cccs3)c3nnnn3C3CCCC3)CC2)cc1` (stereo not given), the differential viability (reversal) was -17.6%. `c1ccc(-n2c(Sc3cnccn3)nnc2-c2cccs2)cc1` gave a differential viability (reversal) of 7.33%. With `Nn1c(SCC(=O)Nc2ccc3c(c2)OCCO3)nnc1C(F)(F)F` the differential viability (reversal) was -7.85%. Work on `O=C(NC1=NCCS1)NC12CC3CC(CC(C3)C1)C2` yielded a differential viability (reversal) of 4.27%. Work on `CC1CCCCC1NC(=O)Cn1nnc(-c2ccc(Cl)cc2)n1` (stereo not given) yielded a differential viability (reversal) of 14.6%. With `CCOC(=O)C(NC(=O)c1ccc(OC)cc1)(N1CCOCC1)C(F)(F)F` (stereo not given) the differential viability (reversal) was -2.41%. For `CC(C)Cc1cc(C(=O)Nc2c(F)cc(F)cc2Br)no1`, the differential viability (reversal) was 30%. Work on `CCC(C)(C(=O)NC1CCCCC1)N(CC1CCCO1)C(=O)c1ccccn1` (stereo not given) yielded a differential viability (reversal) of -1.55%. `COCCNC(=O)C(c1ccc(C)o1)N(Cc1ccc(OC)cc1)C(=O)Cn1nnc2ccccc21` (stereo not given) showed a differential viability (reversal) of -6.28%. With `CC(=O)c1c(C)[nH]c(C(=O)N2CCN(C(=O)c3ccco3)CC2)c1C` the differential viability (reversal) was 0.42%. For `O=C(NC12CC3CC(CC(C3)C1)C2)c1cncc(O)c1`, the differential viability (reversal) was -9.31%. `CCOC(=O)C1CCN(c2nc3ccccc3nc2C(C#N)C(=O)OCCOC)CC1` (stereo not given) showed a differential viability (reversal) of 27.7%. For `Cc1ccccc1-c1nc(CN2CCC(C(=O)NCCCN3CCOCC3)CC2)c(C)o1`, the differential viability (reversal) was 5.29%. With `COc1ccccc1NC(=O)C1=C(C)Nc2nnnn2C1c1ccccc1OC` (stereo not given) the differential viability (reversal) was 10.4%. For `O=C(C1CCCN(S(=O)(=O)c2cnc[nH]2)C1)N1CC(=O)N(CCc2ccccc2)C(=O)C1` (stereo not given), the differential viability (reversal) was -4.7%. For `Cc1c(Cl)cccc1N1C(=O)c2ccccc2C1=O`, the differential viability (reversal) was 2.93%. Compound `CCN(CC)CCCN(Cc1cc2cc(OC)ccc2[nH]c1=O)C(=O)Nc1ccccc1` has a differential viability (reversal) of 3.46%. `O=C1CCCC2=C1C(c1ccsc1)CC(=O)N2c1ccccc1` (stereo not given) gave a differential viability (reversal) of -3.37%. In the case of `Cc1ccc(NC(=O)CSc2nnc(NC(=O)CN3CCOCC3)s2)cc1`, the differential viability (reversal) is reported as 9.71%. For `COC(=O)c1ccccc1NS(=O)(=O)c1ccc(F)cc1`, the differential viability (reversal) was 13.1%. For `COc1cccc(NC(=O)N2CCN(c3cccc(C)c3C)CC2)c1`, the differential viability (reversal) was -4.58%. In the case of `CC(C)CN(C(=O)COC(=O)Cc1n[nH]c(=O)c2ccccc12)C1CCS(=O)(=O)C1` (stereo not given), the differential viability (reversal) is reported as 4.47%. Work on `CC1CCCC(C(=O)OCc2ccccc2)N1` (stereo not given) yielded a differential viability (reversal) of 6.15%. `COc1cccc(NC(=O)NC2(C(F)(F)F)Oc3ccccc3O2)c1` showed a differential viability (reversal) of -17.4%. `CCC(=O)N1CCc2cc(OC)c(OC)cc2C1COc1ccc(C(=O)OC)cc1` (stereo not given) showed a differential viability (reversal) of -2.33%. In the case of `Cc1ccc(-c2cc(C(=O)N3CCCC3)no2)cc1`, the differential viability (reversal) is reported as 2%. `CCn1nc(C)c(NC(=O)c2cc(Br)ccc2Cl)c1C` showed a differential viability (reversal) of 14.3%. Work on `Cc1cc2nc3c(nc2cc1C)C1(C(=O)O)CCC3(C)C1(C)C` (stereo not given) yielded a differential viability (reversal) of -0.805%. Compound `COc1ccccc1CN1CC(C(=O)N2CCN(c3ccc(F)cc3)CC2)CC1=O` (stereo not given) has a differential viability (reversal) of -3.51%. `CC(=O)N1CCC2(CC1)CC(=O)c1cc(OCC(=O)NCc3ccco3)ccc1O2` showed a differential viability (reversal) of -4.33%. `Cc1ccc(C(=O)CCC2CCCC2=O)cc1` (stereo not given) gave a differential viability (reversal) of 0.57%. `Cc1nc(CNS(=O)(=O)c2ccc3c(c2)OCCO3)cs1` showed a differential viability (reversal) of -0.265%. In the case of `CCOCCCNC(=O)C1CCN(C(=O)Nc2ccc(Cl)cc2)CC1`, the differential viability (reversal) is reported as 10.9%. Work on `CCc1nc2c(cnn2-c2ccc(Cl)cc2)c(=O)n1-c1ccc2c(c1)OCCO2` yielded a differential viability (reversal) of -4.38%. Work on `CCOc1ccc(C2CC(=O)NC3=C2C(=O)CCC3)cc1Cl` (stereo not given) yielded a differential viability (reversal) of 14.2%.
